Experimental data published in PubChem BioAssay (EPA / NIEHS).
Results filed as inconclusive are left out. Activity calls are given as the source filed them. The calls were made as follows: active = hit-call score of the fitted dose curve at least 0.9, where 1 is the maximum; inconclusive = response in the unintended direction; inactive = score below 0.9.

Columns and labels:
[1] = molecular target: human Aurora Kinase A - serine/threonine-protein Kinase 6 (AurA), AURKA (gene 6790) (UniProt O14965); test: NVS_ENZ_hAurA: NovaScreen (NVS) Enzymatic Assay for human Aurora Kinase A - serine/threonine-protein Kinase 6 (AurA) (AID 2283142)
Procedure, shortened: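 Cell-free enzymatic assay with human Aurora A, 1 hour after dosing. Fluorescent substrate turnover detected after electrophoretic mobility shift separation of substrate and product. Screened at 25 uM, actives retested in concentration-response up to 50 uM.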

[2] = molecular target: human Colony Stimulating Factor 1 Receptor (CSF1R), CSF1R (gene 1436) (UniProt P07333); test: NVS_ENZ_hCSF1R: NovaScreen (NVS) Enzymatic Assay for human Colony Stimulating Factor 1 Receptor (CSF1R) (AID 2283150)
Procedure, shortened: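 Cell-free recombinant human CSF1R kinase with fluorescent substrate, product separated by electrophoretic mobility shift; read 1 h after dosing. Primary screen at 25 uM in duplicate, actives then in concentration-response up to 50 uM, relative to DMSO.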

[3] = molecular target: human Fibroblast Growth Factor Receptor 1 (FGFR1), FGFR1 (gene 2260) (UniProt P11362); test: NVS_ENZ_hFGFR1: NovaScreen (NVS) Enzymatic Assay for human Fibroblast Growth Factor Receptor 1 (FGFR1) (AID 2283159)
Procedure, shortened: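 Cell-free recombinant kinase with fluorescent substrate, product separated by electrophoretic mobility shift; read 1 hour after dosing, loss of signal relative to DMSO. Initial screen in duplicate at 25 uM, actives followed in concentration series.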

[4] = molecular target: human Elastase, ELANE (gene 1991) (UniProt P08246); test: NVS_ENZ_hElastase: NovaScreen (NVS) Enzymatic Assay for human Elastase (AID 2283153)
Procedure, shortened: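 Cell-free elastase from human neutrophils, 1.5 h after dosing, activity read by absorbance. Primary screen in duplicate at 25 uM; hits (e.g., 30% inhibition) rerun in singleton concentration-response up to 50 uM, fitted versus DMSO.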

[5] = molecular target: human Ephrin type-A Receptor 2 (EphA2), EPHA2 (gene 1969) (UniProt P29317); test: NVS_ENZ_hEphA2: NovaScreen (NVS) Enzymatic Assay for human Ephrin type-A Receptor 2 (EphA2) (AID 2283155)
Procedure, shortened: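 Cell-free recombinant EphA2 kinase with specific substrate, 1 h, fluorescence with electrophoretic mobility-shift separation of substrate and product. Primary screen at 25 uM in duplicate; hits retested in singleton concentration-response up to 50 uM, referenced to DMSO.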

[6] = molecular target: human Casein Kinase 2- alpha 2 beta 2 (CK2a2b2), CSNK2A1 (gene 1457) (UniProt P68400); test: NVS_ENZ_hCK2a2b2: NovaScreen (NVS) Enzymatic Assay for human Casein Kinase 2- alpha 2 beta 2 (CK2a2b2) (AID 2283147)
Procedure, shortened: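 Cell-free recombinant CK2 α2β2 holoenzyme with a fluorescent peptide substrate; product separated by electrophoretic mobility shift and read 1 h after dosing. Single-point screen at 25 uM in duplicate; actives were followed with concentration-response up to 50 uM versus DMSO.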

[7] = molecular target: human Ephrin type-B Receptor 1 (EphB1), EPHB1 (gene 2047) (UniProt P54762); test: NVS_ENZ_hEphB1: NovaScreen (NVS) Enzymatic Assay for human Ephrin type-B Receptor 1 (EphB1) (AID 2283154)
Procedure, shortened: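 Cell-free kinase assay with recombinant enzyme, fluorescent substrate and electrophoretic mobility-shift separation of substrate and product; read 1 h after dosing. Single-concentration duplicate screen at 25 uM; loss of signal versus DMSO baseline.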

[8] = molecular target: human IkappaB Kinase alpha (IKKa), CHUK (gene 1147) (UniProt O15111); test: NVS_ENZ_hIKKa: NovaScreen (NVS) Enzymatic Assay for human IkappaB Kinase alpha (IKKa) (AID 2283167)
Procedure, shortened: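 Cell-free recombinant human IKKa with fluorescent substrate, product separated by electrophoretic mobility shift; read 1 hour after dosing. Primary screen duplicate at 25 uM, actives then concentration-response up to 50 uM; loss of signal relative to DMSO.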

[9] = molecular target: human Esterase Plasma (ES), BCHE (gene 590) (UniProt P06276); test: NVS_ENZ_hES: NovaScreen (NVS) Enzymatic Assay for human Esterase Plasma (ES) (AID 2283157)
Procedure, shortened: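 Chemicals were added to plasma-extracted human enzyme in a cell-free format, and activity was read colorimetrically after 0.25 hour. Activity loss was referenced to DMSO; concentration-response top dose was 50 uM.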

[10] = molecular target: human Dual Specificity Protein Phosphatase 3 (DUSP3), DUSP3 (gene 1845) (UniProt P51452); test: NVS_ENZ_hDUSP3: NovaScreen (NVS) Enzymatic Assay for human Dual Specificity Protein Phosphatase 3 (DUSP3) (AID 2283152);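 also: phosphatase activity of recombinant human DUSP3 on a fluorogenic substrate without cells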
Procedure, shortened: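 Cell-free assay with recombinant human DUSP3 and fluorogenic substrate, read by fluorescence intensity. Primary screen ran duplicate at 25 uM; actives followed up in concentration series; loss of signal versus DMSO scored.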

[11] = molecular target: human Casein Kinase 1-delta (CK1D), CSNK1D (gene 1453) (UniProt P48730); test: NVS_ENZ_hCK1D: NovaScreen (NVS) Enzymatic Assay for human Casein Kinase 1-delta (CK1D) (AID 2283148)
Procedure, shortened: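 Recombinant human CK1-delta, cell-free; fluorescent substrate with electrophoretic mobility-shift separation of product, read 1 h after dosing. Single 25 uM duplicate screen, then concentration-response up to 50 uM; loss of signal vs DMSO.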

[12] = molecular target: Glycogen synthase kinase-3 beta (Homo sapiens) (UniProt P49841); test: NVS_ENZ_hGSK3b: NovaScreen (NVS) Enzymatic Assay for human Glycogen Synthase Kinase-3 beta (GSK3b) (AID 2283165)
Procedure, shortened: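 Recombinant enzyme with specific fluorescent substrate, 1 h, product separated by electrophoretic mobility shift. Primary duplicate screen at 25 uM; actives (e.g. 30% inhibition) followed in singleton concentration-response to 50 uM. Signal loss fitted versus DMSO.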

CDK2 (gene 1017) = CDK2 (gene 1017) (UniProt P24941); test: NVS_ENZ_hCDK2: NovaScreen (NVS) Enzymatic Assay for human Cyclin-Cependent Kinase 2 (CDK2) (AID 2283144)
Procedure, shortened: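 Cell-free recombinant human CDK2 with fluorescent substrate, product separated by electrophoretic mobility shift; 1 hr read. Primary screen at 25 uM in duplicate, actives retested in concentration-response up to 50 uM; loss of signal versus DMSO.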

[13] = molecular target: human Ephrin type-A Receptor 1 (EphA1), EPHA1 (gene 2041) (UniProt P21709); test: NVS_ENZ_hEphA1: NovaScreen (NVS) Enzymatic Assay for human Ephrin type-A Receptor 1 (EphA1) (AID 2283158);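 also: activity is signal loss versus DMSO meaning EphA1 kinase inhibition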
Procedure, shortened: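 Here the EphA1 protein is recombinant and the substrate fluorescent, with electrophoretic separation before fluorescence detection at 1 hour. Signal loss against DMSO defines activity; plate controls included; follow-up concentration series reach 50 uM.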

[14] = molecular target: human Caspase 8 (CASP8), CASP8 (gene 841) (UniProt Q14790); test: NVS_ENZ_hCASP8: NovaScreen (NVS) Enzymatic Assay for human Caspase 8 (CASP8) (AID 2283146)
Procedure, shortened: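 E. coli-expressed enzyme was used in a cell-free fluorogenic substrate assay read 1 h after dosing. Loss of signal was scored relative to DMSO, and the primary screen was run in duplicate at 25 uM.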

[15] = molecular target: human FYN Proto-Oncogene, Src family Tyrosine Kinase (Fyn), FYN (gene 2534) (UniProt P06241); test: NVS_ENZ_hFyn: NovaScreen (NVS) Enzymatic Assay for human FYN Proto-Oncogene, Src family Tyrosine Kinase (Fyn) (AID 2283161)
Procedure, shortened: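 Recombinant enzyme with fluorescent substrate, product separated by electrophoretic mobility shift; read 1 h after dosing. Duplicate 25 uM single-point screen, actives retested in concentration series; loss of signal vs DMSO.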

Chain of human Aurora Kinase A - serine/threonine-protein Kinase 6 (AurA), AURKA (gene 6790) (O14965 whole entry, looked up): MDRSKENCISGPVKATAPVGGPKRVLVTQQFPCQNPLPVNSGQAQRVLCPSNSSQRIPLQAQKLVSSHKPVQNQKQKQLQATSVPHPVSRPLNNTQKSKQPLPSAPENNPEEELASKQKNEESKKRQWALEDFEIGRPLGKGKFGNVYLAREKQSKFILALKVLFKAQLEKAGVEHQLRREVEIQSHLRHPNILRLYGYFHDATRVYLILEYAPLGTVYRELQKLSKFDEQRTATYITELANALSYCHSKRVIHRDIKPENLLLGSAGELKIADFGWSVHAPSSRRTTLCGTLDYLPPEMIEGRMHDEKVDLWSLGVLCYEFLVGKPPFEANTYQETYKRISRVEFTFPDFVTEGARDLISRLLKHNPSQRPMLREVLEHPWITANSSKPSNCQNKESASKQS
Chain of human Colony Stimulating Factor 1 Receptor (CSF1R), CSF1R (gene 1436) (P07333 whole entry, looked up): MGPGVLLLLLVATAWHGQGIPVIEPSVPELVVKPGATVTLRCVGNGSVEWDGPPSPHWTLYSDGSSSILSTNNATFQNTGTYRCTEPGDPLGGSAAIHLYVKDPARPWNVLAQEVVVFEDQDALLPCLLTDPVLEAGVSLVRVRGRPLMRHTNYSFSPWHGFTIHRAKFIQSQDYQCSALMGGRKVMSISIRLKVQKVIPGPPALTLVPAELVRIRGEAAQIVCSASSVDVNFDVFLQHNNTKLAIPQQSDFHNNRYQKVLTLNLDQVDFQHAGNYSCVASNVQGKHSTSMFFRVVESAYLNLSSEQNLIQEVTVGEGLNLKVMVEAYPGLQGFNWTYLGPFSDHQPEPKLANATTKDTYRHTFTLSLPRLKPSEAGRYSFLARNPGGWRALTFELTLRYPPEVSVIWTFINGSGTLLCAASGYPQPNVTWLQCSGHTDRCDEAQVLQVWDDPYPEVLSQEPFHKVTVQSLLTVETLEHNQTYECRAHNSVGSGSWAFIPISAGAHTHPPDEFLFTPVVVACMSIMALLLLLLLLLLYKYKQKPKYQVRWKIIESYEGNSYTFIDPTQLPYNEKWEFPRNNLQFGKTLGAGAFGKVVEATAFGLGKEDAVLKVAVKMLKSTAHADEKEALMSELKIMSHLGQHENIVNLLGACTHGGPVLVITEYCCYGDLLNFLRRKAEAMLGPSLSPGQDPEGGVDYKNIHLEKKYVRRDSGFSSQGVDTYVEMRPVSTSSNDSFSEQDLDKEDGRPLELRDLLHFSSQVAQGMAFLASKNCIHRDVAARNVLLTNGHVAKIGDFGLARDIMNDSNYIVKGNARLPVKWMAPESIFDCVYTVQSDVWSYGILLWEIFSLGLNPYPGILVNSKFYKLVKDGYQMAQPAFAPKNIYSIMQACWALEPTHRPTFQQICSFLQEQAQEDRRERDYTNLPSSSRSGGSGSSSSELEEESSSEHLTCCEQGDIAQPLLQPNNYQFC
Chain of human Fibroblast Growth Factor Receptor 1 (FGFR1), FGFR1 (gene 2260) (P11362 whole entry, looked up): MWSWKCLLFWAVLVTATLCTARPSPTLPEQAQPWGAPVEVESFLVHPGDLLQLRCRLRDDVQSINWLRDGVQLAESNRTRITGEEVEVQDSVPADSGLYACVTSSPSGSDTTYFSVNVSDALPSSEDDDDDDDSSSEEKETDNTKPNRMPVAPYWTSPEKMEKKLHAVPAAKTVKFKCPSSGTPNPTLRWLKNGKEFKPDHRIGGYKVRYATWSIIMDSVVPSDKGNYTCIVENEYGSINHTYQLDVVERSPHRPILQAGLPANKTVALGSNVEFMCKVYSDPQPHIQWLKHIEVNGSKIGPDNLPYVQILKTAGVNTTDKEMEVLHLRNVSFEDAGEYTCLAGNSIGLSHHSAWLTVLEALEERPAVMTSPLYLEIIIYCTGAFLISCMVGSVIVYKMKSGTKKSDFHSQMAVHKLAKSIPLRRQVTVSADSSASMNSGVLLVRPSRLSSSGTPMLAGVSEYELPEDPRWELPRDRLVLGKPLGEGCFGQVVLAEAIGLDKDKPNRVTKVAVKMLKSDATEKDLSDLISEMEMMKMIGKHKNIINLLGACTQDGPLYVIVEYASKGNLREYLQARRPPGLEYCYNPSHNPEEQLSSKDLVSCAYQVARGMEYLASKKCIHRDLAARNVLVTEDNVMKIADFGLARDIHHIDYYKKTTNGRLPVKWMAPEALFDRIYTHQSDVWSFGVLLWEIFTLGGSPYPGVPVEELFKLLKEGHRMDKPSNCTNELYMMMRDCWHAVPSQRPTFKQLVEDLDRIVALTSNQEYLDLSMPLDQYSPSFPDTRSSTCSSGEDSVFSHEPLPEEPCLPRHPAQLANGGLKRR
Chain of human Elastase, ELANE (gene 1991) (P08246 whole entry, looked up): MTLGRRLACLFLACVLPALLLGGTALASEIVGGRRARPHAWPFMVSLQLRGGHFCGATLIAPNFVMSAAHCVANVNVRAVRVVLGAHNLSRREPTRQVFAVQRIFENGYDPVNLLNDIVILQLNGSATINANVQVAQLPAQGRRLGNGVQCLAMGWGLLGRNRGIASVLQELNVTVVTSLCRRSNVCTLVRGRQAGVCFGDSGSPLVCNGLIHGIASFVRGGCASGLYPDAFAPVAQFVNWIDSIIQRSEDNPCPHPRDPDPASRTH
Chain of human Ephrin type-A Receptor 2 (EphA2), EPHA2 (gene 1969) (P29317 whole entry, looked up): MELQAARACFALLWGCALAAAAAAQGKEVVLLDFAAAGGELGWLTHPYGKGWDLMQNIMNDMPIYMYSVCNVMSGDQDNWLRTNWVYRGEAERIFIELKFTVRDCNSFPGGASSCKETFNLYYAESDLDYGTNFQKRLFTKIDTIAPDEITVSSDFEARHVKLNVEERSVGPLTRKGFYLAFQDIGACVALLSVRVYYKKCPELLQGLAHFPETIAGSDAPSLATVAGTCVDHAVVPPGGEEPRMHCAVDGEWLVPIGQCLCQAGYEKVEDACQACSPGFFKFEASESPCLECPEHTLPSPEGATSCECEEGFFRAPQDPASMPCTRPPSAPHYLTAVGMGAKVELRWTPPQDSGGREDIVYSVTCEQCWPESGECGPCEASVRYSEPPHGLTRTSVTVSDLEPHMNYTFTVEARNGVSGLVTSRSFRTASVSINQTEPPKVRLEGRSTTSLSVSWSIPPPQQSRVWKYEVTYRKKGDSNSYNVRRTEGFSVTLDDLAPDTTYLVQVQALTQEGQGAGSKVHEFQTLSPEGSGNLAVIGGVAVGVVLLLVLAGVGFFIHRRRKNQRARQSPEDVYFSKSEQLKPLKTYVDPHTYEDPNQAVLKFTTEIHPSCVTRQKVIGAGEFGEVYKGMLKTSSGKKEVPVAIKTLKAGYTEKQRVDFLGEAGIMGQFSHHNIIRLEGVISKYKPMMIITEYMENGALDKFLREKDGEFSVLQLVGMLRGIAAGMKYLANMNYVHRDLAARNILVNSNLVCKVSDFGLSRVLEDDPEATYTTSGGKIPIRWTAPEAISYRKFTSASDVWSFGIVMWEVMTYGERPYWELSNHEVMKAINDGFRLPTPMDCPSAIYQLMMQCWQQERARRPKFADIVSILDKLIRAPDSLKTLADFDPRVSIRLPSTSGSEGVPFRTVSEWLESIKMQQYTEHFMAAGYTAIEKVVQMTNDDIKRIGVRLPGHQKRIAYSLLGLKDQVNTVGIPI
Chain of human Dual Specificity Protein Phosphatase 3 (DUSP3), DUSP3 (gene 1845) (P51452 whole entry, looked up): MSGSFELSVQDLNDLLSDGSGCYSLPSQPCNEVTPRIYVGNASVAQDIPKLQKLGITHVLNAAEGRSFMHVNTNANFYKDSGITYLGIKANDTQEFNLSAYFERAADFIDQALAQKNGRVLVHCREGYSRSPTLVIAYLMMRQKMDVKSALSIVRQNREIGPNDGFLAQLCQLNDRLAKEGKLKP
Chain of human Casein Kinase 2- alpha 2 beta 2 (CK2a2b2), CSNK2A1 (gene 1457) (P68400 whole entry, looked up): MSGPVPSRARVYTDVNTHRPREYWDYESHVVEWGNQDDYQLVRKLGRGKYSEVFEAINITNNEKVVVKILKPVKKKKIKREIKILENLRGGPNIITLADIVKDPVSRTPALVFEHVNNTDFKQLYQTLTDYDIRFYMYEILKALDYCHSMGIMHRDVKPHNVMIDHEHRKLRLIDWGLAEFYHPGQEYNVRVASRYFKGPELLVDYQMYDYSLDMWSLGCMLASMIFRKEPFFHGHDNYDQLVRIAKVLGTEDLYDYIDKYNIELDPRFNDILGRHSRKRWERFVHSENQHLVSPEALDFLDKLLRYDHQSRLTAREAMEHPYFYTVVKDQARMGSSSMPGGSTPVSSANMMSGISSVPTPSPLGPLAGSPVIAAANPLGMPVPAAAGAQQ
Chain of human Esterase Plasma (ES), BCHE (gene 590) (P06276 whole entry, looked up): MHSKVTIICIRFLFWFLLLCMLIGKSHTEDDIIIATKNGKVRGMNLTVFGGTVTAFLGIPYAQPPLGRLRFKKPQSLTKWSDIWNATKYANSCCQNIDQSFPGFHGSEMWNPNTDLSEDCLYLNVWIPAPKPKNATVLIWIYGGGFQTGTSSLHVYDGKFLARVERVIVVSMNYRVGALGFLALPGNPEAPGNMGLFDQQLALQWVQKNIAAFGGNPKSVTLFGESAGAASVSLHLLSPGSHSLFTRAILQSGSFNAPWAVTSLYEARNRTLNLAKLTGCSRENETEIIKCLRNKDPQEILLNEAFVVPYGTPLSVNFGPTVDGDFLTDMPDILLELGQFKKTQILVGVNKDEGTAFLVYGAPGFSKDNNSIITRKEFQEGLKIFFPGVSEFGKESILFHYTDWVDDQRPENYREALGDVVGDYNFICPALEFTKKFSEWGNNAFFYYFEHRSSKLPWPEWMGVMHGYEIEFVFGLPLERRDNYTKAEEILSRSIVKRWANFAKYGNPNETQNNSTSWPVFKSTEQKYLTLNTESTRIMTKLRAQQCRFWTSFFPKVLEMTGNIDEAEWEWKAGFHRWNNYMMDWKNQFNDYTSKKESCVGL

CCC(C)(C)C(=O)OC1=C(c2ccc(Cl)cc2Cl)C(=O)OC12CCCCC2
outcome [1]: inactive

CC(C)(C)C(O)C(Oc1ccc(Cl)cc1)n1cncn1 (stereo not given)
outcome [2]: inactive
outcome [3]: inactive

CC1(C)C(C=C(Cl)Cl)C1C(=O)OC(C#N)c1ccc(F)c(Oc2ccccc2)c1 (stereo not given)
outcome [2]: inactive
outcome [4]: inactive
outcome [5]: inactive

O=C(O)COc1ccc(Cl)cc1Cl
AC50 [6]: 19.7 µM (active)
outcome [7]: inactive
outcome [8]: inactive

CNC(=O)Oc1cccc(N=CN(C)C)c1
outcome [9]: inactive

CCOC1Oc2ccc(OS(C)(=O)=O)cc2C1(C)C (stereo not given)
outcome [2]: inactive

CCCN(CCOc1c(Cl)cc(Cl)cc1Cl)C(=O)n1ccnc1
outcome [10]: inactive

CCOc1nc(NC)nc(NC(=O)NS(=O)(=O)c2ccccc2C(=O)OC)n1
AC50 [11]: 18.4 µM (active)

N#Cc1c(Cl)c(Cl)c(Cl)c(C#N)c1Cl
outcome [1]: inactive
AC50 [6]: 33.6 µM (active)
AC50 [10]: 17.7 µM (active)
AC50 [12]: 25 µM (active)

CC(C)N(C(=O)COc1nnc(C(F)(F)F)s1)c1ccc(F)cc1
outcome (CDK2 (gene 1017)): inactive
AC50 [9]: 11.8 µM (active)

CCC(C)(NC(=O)c1cc(Cl)c(C)c(Cl)c1)C(=O)CCl (stereo not given)
outcome [6]: inactive

CNC(=O)CSP(=S)(OC)OC
outcome [7]: inactive
outcome [5]: inactive
outcome [13]: inactive
outcome [3]: inactive

CNC(=O)/C=C(\C)OP(=O)(OC)OC
AC50 [9]: 18.3 µM (active)

COc1nn(CSP(=S)(OC)OC)c(=O)s1
outcome [14]: inactive

CC[C@H](C)[C@H]1O[C@]2(C=C[C@@H]1C)C[C@@H]1C[C@@H](C/C=C(\C)[C@@H](O[C@H]3C[C@H](OC)[C@@H](O[C@H]4C[C@H](OC)[C@@H](O)[C@H](C)O4)[C@H](C)O3)[C@@H](C)/C=C/C=C3\CO[C@@H]4[C@H](O)C(C)=C[C@@H](C(=O)O1)[C@]34O)O2 (tested in a mixture with another compound)
AC50 [10]: 2.74 µM (active)
outcome [7]: inactive
outcome [3]: inactive

O=C(O)C(F)(F)C(F)(F)C(F)(F)C(F)(F)C(F)(F)C(F)(F)C(F)(F)F
outcome [1]: inactive
outcome [10]: inactive
outcome [4]: inactive
outcome [15]: inactive
outcome [8]: inactive

Oc1cc(Cl)ccc1Oc1ccc(Cl)cc1Cl
outcome [14]: inactive
outcome [2]: inactive
outcome [10]: inactive
outcome [4]: inactive
outcome [5]: inactive
outcome [3]: inactive
